Data reported in the supplement of paper PMC10849652.
Of roughly 8,800 targets only a part is listed; those with a hit were picked by preference. About 0.5% of all pairs of compound and target were hits.

How the values were obtained:
Test in all cases: log2 fold change, soluble protein after heating vs DMSO (PISA); higher = thermal stabilisation; K562 lysate, 10 uM; active = over 0.2 and 3.5 SD of the protein, either way, in both replicates (recomputed)
lapatinib = compound: CS(=O)(=O)CCNCc1ccc(-c2ccc3ncnc(Nc4ccc(OCc5cccc(F)c5)c(Cl)c4)c3c2)o1 [lapatinib]
Outline: (§1)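 Log-two fold change in thermal stability relative to solvent controls is reported from duplicates. For each sample, crude K562 extract from dounce-homogenised pellets in PBS pH 7.4 with 1 mM MgCl2, at 1 mg/mL protein, was treated with 10 μM compound for 30 min. Aliquots heated for 3 min across 48°C-58°C were pooled, brought to 0.5% NP-40 at 4°C and cleared at 21,000xg for 90 min. The supernatant was quantified by TMTpro 16plex LC-MS/MS with channel sums equalised.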

pictilisib = compound: CS(=O)(=O)N1CCN(Cc2cc3nc(-c4cccc5[nH]ncc45)nc(N4CCOCC4)c3s2)CC1 [pictilisib]
Outline: as §1

crizotinib = compound: C[C@@H](Oc1cc(-c2cnn(C3CCNCC3)c2)cnc1N)c1c(Cl)ccc(F)c1Cl [crizotinib]
Outline: as §1

[1] = compound: C[C@H](C1=CC=C(C=C1)C(=O)NC2=C3C=CNC3=NC=C2)N
Outline: as §1

duvelisib = compound: C[C@H](Nc1ncnc2nc[nH]c12)c1cc2cccc(Cl)c2c(=O)n1-c1ccccc1 [duvelisib]
Outline: as §1

gandotinib = compound: Cc1cc(Nc2cc(CN3CCOCC3)c3nc(C)c(Cc4ccc(Cl)cc4F)n3n2)n[nH]1 [gandotinib]
Outline: as §1

tozasertib = compound: Cc1cc(Nc2cc(N3CCN(C)CC3)nc(Sc3ccc(NC(=O)C4CC4)cc3)n2)n[nH]1 [tozasertib]
Outline: as §1

doramapimod = compound: Cc1ccc(-n2nc(C(C)(C)C)cc2NC(=O)Nc2ccc(OCCN3CCOCC3)c3ccccc23)cc1 [doramapimod]
Outline: as §1

bafetinib = compound: Cc1ccc(NC(=O)c2ccc(CN3CC[C@H](N(C)C)C3)c(C(F)(F)F)c2)cc1Nc1nccc(-c2cncnc2)n1 [bafetinib]
Outline: as §1

[2] = compound: Cc1cccc(CC(=O)N2CCc3c2ccc(-c2cn(C)c4ncnc(N)c24)c3F)n1
Outline: as §1

Measured: log2 fold change

SLC16A1 (UniProt P53985)
Chain of UniProt P53985 (P53985 whole entry, looked up): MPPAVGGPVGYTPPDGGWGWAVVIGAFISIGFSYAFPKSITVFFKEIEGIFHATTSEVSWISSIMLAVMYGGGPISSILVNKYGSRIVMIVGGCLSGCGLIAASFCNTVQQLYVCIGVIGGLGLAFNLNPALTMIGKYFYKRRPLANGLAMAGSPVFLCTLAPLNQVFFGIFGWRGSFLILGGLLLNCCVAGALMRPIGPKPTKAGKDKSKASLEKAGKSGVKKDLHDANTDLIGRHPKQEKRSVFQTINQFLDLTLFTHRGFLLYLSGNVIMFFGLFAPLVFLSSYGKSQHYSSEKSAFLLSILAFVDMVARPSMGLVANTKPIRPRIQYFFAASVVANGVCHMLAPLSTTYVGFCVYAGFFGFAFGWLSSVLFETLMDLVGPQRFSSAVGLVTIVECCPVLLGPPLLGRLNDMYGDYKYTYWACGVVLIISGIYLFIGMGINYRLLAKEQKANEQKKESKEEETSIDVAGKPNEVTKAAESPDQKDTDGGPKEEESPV
inactive: lapatinib -0.009 | pictilisib 0.019 | crizotinib 0.006 | duvelisib -0.011 | gandotinib 0.22 | tozasertib -0.008 | doramapimod -0.017 | bafetinib -0.041
active: [1] -0.341 | [2] 0.246

SNRPD3 (UniProt P62318)
Chain of UniProt P62318 (P62318 whole entry, looked up): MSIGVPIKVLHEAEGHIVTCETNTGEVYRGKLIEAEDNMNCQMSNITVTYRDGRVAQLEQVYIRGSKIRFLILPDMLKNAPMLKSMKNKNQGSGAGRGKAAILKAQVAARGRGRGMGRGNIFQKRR
inactive: lapatinib -0.027 | pictilisib -0.06 | crizotinib 0.008 | duvelisib 0.052 | gandotinib 0.102 | tozasertib 0.028 | doramapimod 0.014 | bafetinib 0.069 | [2] 0.11
active: [1] -0.233

SPATA5L1 (UniProt Q9BVQ7)
Chain of UniProt Q9BVQ7 (Q9BVQ7 whole entry, looked up): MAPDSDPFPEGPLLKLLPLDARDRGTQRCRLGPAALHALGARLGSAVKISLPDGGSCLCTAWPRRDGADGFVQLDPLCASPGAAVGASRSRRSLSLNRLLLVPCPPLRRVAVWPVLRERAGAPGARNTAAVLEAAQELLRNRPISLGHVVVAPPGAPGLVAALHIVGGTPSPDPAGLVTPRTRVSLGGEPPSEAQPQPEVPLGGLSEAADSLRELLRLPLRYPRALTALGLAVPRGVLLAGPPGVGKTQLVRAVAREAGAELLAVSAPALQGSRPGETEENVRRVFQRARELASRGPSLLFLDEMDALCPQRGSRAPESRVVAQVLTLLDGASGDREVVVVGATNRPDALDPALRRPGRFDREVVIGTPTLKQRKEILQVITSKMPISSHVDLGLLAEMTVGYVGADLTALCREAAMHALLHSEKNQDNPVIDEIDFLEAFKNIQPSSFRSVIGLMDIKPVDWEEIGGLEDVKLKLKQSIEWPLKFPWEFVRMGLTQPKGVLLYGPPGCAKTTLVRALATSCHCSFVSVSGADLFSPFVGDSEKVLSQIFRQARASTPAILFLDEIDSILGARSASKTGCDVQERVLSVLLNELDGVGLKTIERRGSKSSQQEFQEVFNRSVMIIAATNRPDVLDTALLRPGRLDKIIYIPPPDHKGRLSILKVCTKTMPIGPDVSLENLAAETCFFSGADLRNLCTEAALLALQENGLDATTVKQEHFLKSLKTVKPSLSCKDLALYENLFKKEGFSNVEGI
inactive: lapatinib -0.017 | pictilisib 0.011 | crizotinib -0.107 | [1] 0.016 | duvelisib 0.001 | gandotinib -0.076 | tozasertib 0.013 | doramapimod -0.035 | bafetinib -0.001 | [2] 0.049

SMG1 (UniProt Q96Q15)
inactive: lapatinib -0.025 | pictilisib -0.05 | crizotinib -0.019 | [1] 0.002 | duvelisib 0.003 | gandotinib -0.105 | tozasertib 0.024 | doramapimod 0.015 | bafetinib -0.057 | [2] 0.049

SFR1 isoform 2 (UniProt Q86XK3)
active: [2] 0.261
inactive: lapatinib 0.001 | pictilisib 0.053 | crizotinib 0.006 | [1] 0.09 | duvelisib 0.043 | gandotinib 0.169 | tozasertib -0.002 | doramapimod 0.068 | bafetinib -0.097

SH3BGRL2 (UniProt Q9UJC5)
inactive: lapatinib 0.021 | pictilisib 0.012 | crizotinib -0.025 | duvelisib -0.007 | gandotinib -0.116 | tozasertib -0.078 | doramapimod 0.021 | bafetinib -0.058 | [2] -0.184
active: [1] 0.342

SRP54 (UniProt P61011)
Chain of UniProt P61011 (P61011 whole entry, looked up): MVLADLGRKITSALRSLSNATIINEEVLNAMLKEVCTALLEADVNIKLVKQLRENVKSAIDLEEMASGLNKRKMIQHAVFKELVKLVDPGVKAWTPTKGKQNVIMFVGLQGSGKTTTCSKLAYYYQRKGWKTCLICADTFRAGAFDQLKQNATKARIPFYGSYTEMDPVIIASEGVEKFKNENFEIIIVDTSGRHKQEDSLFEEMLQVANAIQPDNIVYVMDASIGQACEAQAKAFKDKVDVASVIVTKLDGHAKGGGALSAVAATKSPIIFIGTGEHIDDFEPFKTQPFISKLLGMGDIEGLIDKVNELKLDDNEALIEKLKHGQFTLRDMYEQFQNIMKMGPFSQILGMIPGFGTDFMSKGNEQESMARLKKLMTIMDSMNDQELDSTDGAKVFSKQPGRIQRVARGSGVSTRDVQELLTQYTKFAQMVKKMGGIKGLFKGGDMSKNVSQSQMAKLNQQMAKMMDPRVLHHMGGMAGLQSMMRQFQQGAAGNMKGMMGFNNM
inactive: lapatinib 0.021 | pictilisib -0.021 | crizotinib 0.019 | [1] -0.035 | duvelisib -0.024 | gandotinib 0.039 | tozasertib -0.004 | doramapimod 0.041 | bafetinib -0.029 | [2] 0.04

SH3BP5L (UniProt Q7L8J4)
inactive: lapatinib 0.006 | pictilisib -0.004 | crizotinib -0.01 | [1] -0.05 | duvelisib 0.001 | gandotinib 0.031 | tozasertib 0.098 | doramapimod -0.044 | bafetinib 0.001 | [2] 0.015

SMIM1 (UniProt B2RUZ4)
Chain of UniProt B2RUZ4 (B2RUZ4 whole entry, looked up): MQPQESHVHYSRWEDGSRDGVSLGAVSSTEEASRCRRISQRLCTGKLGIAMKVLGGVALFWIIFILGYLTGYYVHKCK
inactive: lapatinib 0.098 | pictilisib -0.028 | crizotinib -0.106 | [1] 0.121 | gandotinib 0.106 | tozasertib -0.019 | doramapimod 0.034 | bafetinib -0.021 | [2] 0.011

STN1 (UniProt Q9H668)
inactive: lapatinib 0.128 | pictilisib -0.201 | crizotinib -0.068 | [1] -0.235 | gandotinib -0.212 | tozasertib -0.059 | doramapimod -0.101 | bafetinib -0.176 | [2] -0.028

SNUPN (UniProt O95149)
Chain of UniProt O95149 (O95149 whole entry, looked up): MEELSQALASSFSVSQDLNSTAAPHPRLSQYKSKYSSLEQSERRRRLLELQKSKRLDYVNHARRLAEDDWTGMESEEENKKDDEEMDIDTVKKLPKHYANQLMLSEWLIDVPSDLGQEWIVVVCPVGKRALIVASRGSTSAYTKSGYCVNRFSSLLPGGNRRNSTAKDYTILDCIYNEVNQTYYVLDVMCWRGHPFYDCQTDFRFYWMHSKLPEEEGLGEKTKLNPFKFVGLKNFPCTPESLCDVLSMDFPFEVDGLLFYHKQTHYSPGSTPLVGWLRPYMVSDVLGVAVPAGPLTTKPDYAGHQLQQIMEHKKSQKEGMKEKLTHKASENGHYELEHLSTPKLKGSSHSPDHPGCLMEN
inactive: lapatinib 0.026 | pictilisib -0.083 | crizotinib -0.03 | [1] -0.009 | gandotinib -0.036 | tozasertib 0.023 | doramapimod -0.002 | bafetinib -0.061 | [2] 0.006

SYNRG (UniProt Q9UMZ2)
inactive: lapatinib 0.022 | pictilisib -0.016 | crizotinib 0.016 | [1] 0.043 | duvelisib -0.041 | gandotinib -0.037 | tozasertib 0.024 | doramapimod -0.023 | bafetinib -0.032 | [2] -0.044

SYF2 (UniProt O95926)
inactive: lapatinib 0.026 | pictilisib 0.003 | crizotinib -0.008 | [1] -0.023 | duvelisib -0.144 | gandotinib 0.055 | tozasertib -0.066 | doramapimod 0.04 | bafetinib -0.026 | [2] -0.016

SMC4 (UniProt Q9NTJ3)
Chain of UniProt Q9NTJ3 (Q9NTJ3 whole entry, looked up): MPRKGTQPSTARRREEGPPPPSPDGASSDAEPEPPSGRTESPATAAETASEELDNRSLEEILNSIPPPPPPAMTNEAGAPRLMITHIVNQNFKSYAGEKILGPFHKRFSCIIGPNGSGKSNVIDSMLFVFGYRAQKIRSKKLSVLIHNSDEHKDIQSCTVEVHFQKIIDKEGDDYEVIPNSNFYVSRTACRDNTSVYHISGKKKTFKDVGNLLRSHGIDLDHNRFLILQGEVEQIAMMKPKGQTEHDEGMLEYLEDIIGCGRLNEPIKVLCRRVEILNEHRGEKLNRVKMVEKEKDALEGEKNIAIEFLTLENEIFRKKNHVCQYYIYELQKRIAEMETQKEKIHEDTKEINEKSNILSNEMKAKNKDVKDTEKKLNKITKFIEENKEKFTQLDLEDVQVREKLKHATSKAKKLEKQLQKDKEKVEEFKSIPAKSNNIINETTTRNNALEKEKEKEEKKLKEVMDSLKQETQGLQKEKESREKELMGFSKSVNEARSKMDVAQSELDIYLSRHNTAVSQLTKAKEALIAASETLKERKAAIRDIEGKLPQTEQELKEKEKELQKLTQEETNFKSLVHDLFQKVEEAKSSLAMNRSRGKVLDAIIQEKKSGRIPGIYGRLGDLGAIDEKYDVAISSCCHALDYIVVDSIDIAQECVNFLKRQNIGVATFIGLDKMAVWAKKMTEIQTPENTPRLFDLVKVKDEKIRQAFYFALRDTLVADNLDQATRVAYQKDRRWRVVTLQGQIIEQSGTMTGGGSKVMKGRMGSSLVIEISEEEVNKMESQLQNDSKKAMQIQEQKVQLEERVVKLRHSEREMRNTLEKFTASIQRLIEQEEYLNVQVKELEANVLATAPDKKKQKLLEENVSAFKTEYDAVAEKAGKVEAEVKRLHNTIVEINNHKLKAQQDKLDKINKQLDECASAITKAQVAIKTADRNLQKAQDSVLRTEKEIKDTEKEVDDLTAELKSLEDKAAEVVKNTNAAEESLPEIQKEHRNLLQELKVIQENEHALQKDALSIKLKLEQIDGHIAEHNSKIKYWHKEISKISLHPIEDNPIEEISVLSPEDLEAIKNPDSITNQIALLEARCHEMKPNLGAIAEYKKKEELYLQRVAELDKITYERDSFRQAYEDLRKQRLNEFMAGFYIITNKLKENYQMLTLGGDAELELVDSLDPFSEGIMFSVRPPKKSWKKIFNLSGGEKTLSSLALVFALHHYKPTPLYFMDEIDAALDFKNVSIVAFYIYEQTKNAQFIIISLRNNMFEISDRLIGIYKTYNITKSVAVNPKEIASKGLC
inactive: lapatinib -0.028 | pictilisib -0.002 | crizotinib -0.007 | [1] 0.068 | duvelisib 0.009 | gandotinib -0.154 | tozasertib -0.012 | doramapimod -0.026 | bafetinib -0.021 | [2] -0.051

SKA2 (UniProt Q8WVK7)
Chain of UniProt Q8WVK7 (Q8WVK7 whole entry, looked up): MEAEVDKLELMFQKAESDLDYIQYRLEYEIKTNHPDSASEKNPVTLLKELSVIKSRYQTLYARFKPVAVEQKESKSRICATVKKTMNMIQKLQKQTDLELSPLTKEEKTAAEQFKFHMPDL
inactive: lapatinib 0.005 | pictilisib -0.004 | crizotinib 0.027 | [1] 0.048 | duvelisib -0.004 | gandotinib -0.029 | tozasertib 0.048 | doramapimod -0.09 | bafetinib -0.017 | [2] 0.009

SH3BP2 isoform 4 (UniProt P78314)
Chain of UniProt P78314 (P78314 whole entry, looked up): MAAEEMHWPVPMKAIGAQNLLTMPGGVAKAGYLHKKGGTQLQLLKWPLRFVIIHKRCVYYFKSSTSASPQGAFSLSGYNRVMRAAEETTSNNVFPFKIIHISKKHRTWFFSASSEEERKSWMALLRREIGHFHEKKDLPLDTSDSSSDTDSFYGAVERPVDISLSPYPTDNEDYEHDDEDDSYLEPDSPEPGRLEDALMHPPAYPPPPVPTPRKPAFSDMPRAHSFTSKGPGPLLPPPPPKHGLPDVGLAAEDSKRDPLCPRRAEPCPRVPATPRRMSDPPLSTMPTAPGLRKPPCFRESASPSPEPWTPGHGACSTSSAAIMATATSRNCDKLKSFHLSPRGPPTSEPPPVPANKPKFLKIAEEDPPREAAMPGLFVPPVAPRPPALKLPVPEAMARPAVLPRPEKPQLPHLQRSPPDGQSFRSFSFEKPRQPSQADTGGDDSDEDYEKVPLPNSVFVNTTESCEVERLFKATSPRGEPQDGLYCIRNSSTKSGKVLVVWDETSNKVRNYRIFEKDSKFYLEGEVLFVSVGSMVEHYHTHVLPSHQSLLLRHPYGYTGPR
active: pictilisib -0.41
inactive: lapatinib -0.135 | crizotinib -0.021 | [1] 0.01 | duvelisib 0.053 | gandotinib -0.02 | doramapimod 0.057 | bafetinib -0.105 | [2] 0.123

SLC12A6 (UniProt Q9UHW9)
inactive: lapatinib 0.037 | pictilisib -0.046 | crizotinib -0.025 | [1] 0.008 | duvelisib 0.015 | gandotinib -0.028 | tozasertib -0.002 | doramapimod 0.027 | bafetinib -0.011 | [2] 0.034

SSB (UniProt P05455)
inactive: lapatinib -0.024 | pictilisib 0.015 | crizotinib 0.046 | [1] 0.05 | duvelisib -0.01 | gandotinib -0.03 | tozasertib 0.009 | doramapimod -0.032 | bafetinib 0.017 | [2] -0.036

SULT1A1 (UniProt P50225)
inactive: lapatinib 0.023 | pictilisib -0.052 | crizotinib -0.074 | [1] -0.014 | duvelisib -0.009 | gandotinib -0.023 | tozasertib -0.002 | doramapimod -0.037 | bafetinib -0.025 | [2] 0.046

SPHK1 isoform 2 (UniProt Q9NYA1)
inactive: lapatinib -0.039 | pictilisib 0.001 | crizotinib -0.018 | [1] -0.028 | duvelisib 0.013 | gandotinib 0.033 | tozasertib 0.122 | doramapimod 0.073 | bafetinib -0.007 | [2] -0.041

SQLE (UniProt Q14534)
inactive: lapatinib -0.056 | pictilisib -0.04 | crizotinib -0.057 | [1] -0.025 | duvelisib -0.057 | gandotinib -0.028 | tozasertib 0.068 | doramapimod -0.035 | bafetinib -0.047 | [2] 0.031

SVIP (UniProt Q8NHG7)
Chain of UniProt Q8NHG7 (Q8NHG7 whole entry, looked up): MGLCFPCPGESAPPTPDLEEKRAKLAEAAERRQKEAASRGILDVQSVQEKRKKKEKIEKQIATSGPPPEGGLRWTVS
inactive: lapatinib 0.005 | pictilisib -0.03 | crizotinib -0.037 | [1] 0.027 | duvelisib -0.013 | gandotinib 0.01 | tozasertib 0.037 | doramapimod 0.021 | bafetinib -0.008 | [2] 0.032

SYPL1 (UniProt Q16563)
inactive: lapatinib 0.015 | pictilisib -0.025 | crizotinib -0.001 | duvelisib 0.004 | gandotinib 0.16 | tozasertib -0.028 | doramapimod -0.009 | bafetinib -0.034 | [2] 0.163
active: [1] -0.376

SNRNP40 (UniProt Q96DI7)
Chain of UniProt Q96DI7 (Q96DI7 whole entry, looked up): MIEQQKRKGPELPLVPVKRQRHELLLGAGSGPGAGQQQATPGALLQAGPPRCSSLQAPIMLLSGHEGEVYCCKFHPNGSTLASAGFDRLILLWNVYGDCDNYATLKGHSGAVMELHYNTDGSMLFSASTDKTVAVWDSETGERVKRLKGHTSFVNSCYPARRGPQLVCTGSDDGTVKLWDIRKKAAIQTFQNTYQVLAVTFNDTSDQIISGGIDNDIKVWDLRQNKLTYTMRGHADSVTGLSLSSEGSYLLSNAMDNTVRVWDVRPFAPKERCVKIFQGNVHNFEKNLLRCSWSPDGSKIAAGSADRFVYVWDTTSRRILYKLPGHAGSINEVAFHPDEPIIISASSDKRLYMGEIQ
inactive: lapatinib -0.014 | pictilisib 0.063 | crizotinib -0.042 | [1] -0.075 | duvelisib -0.006 | gandotinib 0.167 | tozasertib 0.015 | doramapimod 0.121 | bafetinib 0.011 | [2] 0.089

SMN1 (UniProt Q16637)
inactive: lapatinib 0.086 | pictilisib 0.035 | crizotinib -0.183 | [1] -0.031 | duvelisib 0.021 | gandotinib -0.056 | tozasertib 0.049 | doramapimod 0.022 | bafetinib 0.036 | [2] 0.158

SRSF9 (UniProt Q13242)
Chain of UniProt Q13242 (Q13242 whole entry, looked up): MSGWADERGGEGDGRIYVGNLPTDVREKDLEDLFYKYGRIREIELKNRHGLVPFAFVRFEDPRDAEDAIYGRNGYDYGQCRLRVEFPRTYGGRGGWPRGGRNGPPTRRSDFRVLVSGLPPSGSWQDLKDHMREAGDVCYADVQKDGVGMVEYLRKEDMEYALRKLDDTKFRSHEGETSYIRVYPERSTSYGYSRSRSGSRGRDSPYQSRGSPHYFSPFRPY
inactive: lapatinib 0.014 | pictilisib 0.046 | crizotinib 0.006 | [1] -0.019 | duvelisib 0.011 | gandotinib -0.003 | tozasertib 0.019 | doramapimod 0.085 | bafetinib -0.028 | [2] 0.053

SH3GL3 isoform 3 (UniProt Q99963)
inactive: lapatinib -0.07 | pictilisib -0.087 | crizotinib -0.04 | duvelisib -0.005 | gandotinib 0.326 | tozasertib 0.028 | doramapimod 0.016 | bafetinib -0.147
active: [1] -0.548 | [2] 0.446

SPPL2A (UniProt Q8TCT8)
inactive: lapatinib -0.002 | pictilisib -0.059 | crizotinib -0.127 | [1] -0.302 | gandotinib -0.093 | tozasertib 0.082 | doramapimod -0.032 | bafetinib -0.127 | [2] 0.1

SLC11A2 isoform 3 (UniProt P49281)
inactive: lapatinib 0 | pictilisib -0.014 | crizotinib -0.004 | [1] -0.052 | duvelisib -0.025 | gandotinib 0.033 | tozasertib -0.08 | doramapimod -0.018 | bafetinib 0.035 | [2] 0.036

SLC30A6 isoform 2 (UniProt Q6NXT4)
inactive: lapatinib 0.115 | pictilisib -0.027 | crizotinib 0.009 | [1] -0.095 | gandotinib 0.048 | tozasertib 0.114 | doramapimod -0.058 | bafetinib 0.034 | [2] 0.116

STK24 (UniProt B4DR80)
inactive: lapatinib 0.006 | pictilisib 0 | crizotinib 0.044 | [1] 0.034 | duvelisib -0.016 | gandotinib 0.089 | tozasertib 0.001 | doramapimod -0.054 | bafetinib 0.004 | [2] 0
